The text below walks through data of ChEMBL document CHEMBL1961873, “Compounds: GSK PKIS; Assays: Nanosyn kinase panel” (2012).

For assay [1], the target named is T1, Serine/threonine-protein kinase D2 (Homo sapiens) (UniProt Q9BZL6).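 Further: mean value of PRKD2 inhibition, from the GSK PKIS screening panel.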
T1 sequence (whole entry): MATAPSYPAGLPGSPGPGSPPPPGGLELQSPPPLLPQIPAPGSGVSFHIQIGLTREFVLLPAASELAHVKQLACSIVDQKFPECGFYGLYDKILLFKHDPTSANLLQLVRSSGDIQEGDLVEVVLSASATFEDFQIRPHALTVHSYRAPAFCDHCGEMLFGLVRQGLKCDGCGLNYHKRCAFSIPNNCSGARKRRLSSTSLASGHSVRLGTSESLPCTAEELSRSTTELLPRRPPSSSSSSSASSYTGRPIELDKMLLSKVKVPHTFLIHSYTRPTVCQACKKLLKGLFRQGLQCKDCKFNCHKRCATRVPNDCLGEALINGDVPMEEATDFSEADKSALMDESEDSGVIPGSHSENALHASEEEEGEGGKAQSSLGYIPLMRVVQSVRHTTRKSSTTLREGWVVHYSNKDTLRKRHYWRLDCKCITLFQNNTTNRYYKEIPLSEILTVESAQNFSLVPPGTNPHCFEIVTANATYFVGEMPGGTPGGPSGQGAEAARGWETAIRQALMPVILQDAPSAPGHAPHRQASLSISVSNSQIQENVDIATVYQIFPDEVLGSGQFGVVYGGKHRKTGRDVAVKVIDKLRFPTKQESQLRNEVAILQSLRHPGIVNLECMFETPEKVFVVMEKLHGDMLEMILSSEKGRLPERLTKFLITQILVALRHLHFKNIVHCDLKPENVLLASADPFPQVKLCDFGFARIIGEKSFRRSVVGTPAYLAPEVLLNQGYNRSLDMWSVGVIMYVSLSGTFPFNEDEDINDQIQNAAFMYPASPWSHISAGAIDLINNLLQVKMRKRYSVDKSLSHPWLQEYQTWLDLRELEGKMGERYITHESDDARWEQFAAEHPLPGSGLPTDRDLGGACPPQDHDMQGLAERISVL
The note with it: at 1 µM.

Assay [2] addresses T2, Serine/threonine-protein kinase D3 (Homo sapiens) (UniProt O94806).
T2 sequence (whole entry): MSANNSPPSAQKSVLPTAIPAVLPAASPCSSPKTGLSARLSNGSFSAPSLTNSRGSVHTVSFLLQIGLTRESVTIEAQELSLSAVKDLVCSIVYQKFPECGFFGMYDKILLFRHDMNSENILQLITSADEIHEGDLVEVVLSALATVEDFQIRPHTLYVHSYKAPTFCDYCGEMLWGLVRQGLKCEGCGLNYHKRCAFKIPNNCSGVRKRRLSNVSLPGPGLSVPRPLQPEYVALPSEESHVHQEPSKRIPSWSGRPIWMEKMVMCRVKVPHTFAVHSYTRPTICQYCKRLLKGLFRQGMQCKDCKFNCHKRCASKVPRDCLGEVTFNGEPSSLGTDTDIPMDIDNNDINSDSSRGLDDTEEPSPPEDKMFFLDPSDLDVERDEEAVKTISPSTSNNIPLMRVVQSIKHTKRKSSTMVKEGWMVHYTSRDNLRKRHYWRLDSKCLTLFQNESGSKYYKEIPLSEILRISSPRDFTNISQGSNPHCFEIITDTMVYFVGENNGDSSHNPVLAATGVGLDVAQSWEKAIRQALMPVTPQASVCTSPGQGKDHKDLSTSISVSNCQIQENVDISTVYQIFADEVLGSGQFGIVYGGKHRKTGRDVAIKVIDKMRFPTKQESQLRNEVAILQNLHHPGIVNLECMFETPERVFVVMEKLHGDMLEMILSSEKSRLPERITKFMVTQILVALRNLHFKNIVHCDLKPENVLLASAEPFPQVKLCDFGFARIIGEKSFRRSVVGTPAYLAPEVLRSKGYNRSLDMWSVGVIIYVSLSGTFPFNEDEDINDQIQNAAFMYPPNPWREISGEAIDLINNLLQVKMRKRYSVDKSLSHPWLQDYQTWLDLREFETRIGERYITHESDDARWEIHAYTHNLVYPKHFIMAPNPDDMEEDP
The note with it: at 0.1 µM.

The target in assay [3] is T2, Serine/threonine-protein kinase D3 (Homo sapiens). Particulars: at 1 µM.
For assay [4], the target named is T3, cGMP-dependent protein kinase 1 (Homo sapiens) (UniProt Q13976).
T3 sequence (whole entry): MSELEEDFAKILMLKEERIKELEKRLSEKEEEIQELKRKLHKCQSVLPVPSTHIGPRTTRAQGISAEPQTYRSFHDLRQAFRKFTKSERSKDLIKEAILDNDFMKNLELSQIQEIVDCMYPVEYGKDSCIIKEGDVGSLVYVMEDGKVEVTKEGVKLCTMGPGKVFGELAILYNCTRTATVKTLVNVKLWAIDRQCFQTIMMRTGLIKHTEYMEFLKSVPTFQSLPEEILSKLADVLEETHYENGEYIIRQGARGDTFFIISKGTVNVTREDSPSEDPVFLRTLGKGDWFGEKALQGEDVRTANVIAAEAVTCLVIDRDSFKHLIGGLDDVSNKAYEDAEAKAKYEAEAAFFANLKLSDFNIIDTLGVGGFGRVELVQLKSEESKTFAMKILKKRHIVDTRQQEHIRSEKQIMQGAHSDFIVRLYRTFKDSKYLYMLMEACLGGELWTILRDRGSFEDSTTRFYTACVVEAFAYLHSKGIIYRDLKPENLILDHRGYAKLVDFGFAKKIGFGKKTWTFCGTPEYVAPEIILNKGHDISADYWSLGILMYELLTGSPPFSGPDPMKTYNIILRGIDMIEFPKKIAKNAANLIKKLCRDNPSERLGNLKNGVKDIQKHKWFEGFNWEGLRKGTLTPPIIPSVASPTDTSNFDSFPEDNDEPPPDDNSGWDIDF
The note with it: at 0.1 µM.

Assay [5] concerns the target T3, cGMP-dependent protein kinase 1 (Homo sapiens). Particulars: at 1 µM.
For assay [6], the target named is T4, cGMP-dependent protein kinase 2 (Homo sapiens) (UniProt Q13237).
T4 sequence (whole entry): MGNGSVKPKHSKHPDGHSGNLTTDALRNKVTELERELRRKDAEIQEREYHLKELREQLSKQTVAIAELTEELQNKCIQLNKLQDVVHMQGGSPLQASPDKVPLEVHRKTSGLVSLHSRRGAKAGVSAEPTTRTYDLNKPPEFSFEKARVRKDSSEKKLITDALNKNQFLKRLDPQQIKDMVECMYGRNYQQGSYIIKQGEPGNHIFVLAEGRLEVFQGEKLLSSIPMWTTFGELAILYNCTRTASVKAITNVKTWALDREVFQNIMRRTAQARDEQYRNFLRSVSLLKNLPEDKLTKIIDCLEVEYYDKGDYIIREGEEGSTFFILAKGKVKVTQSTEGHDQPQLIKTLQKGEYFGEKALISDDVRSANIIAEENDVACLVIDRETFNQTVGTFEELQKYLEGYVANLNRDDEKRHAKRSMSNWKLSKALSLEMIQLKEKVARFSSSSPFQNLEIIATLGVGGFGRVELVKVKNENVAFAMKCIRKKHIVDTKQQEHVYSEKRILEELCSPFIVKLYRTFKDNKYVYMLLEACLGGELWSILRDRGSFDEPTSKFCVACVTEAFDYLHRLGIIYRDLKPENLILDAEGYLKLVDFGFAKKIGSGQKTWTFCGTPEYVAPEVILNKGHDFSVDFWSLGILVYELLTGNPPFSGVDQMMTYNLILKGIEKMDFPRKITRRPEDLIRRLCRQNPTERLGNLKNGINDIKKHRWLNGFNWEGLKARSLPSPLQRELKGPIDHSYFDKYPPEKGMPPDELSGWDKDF
Particulars: at 0.1 µM.

The target in assay [7] is T4, cGMP-dependent protein kinase 2 (Homo sapiens). The note with it: at 1 µM.
Assay [8] concerns the target T5, cAMP-dependent protein kinase catalytic subunit PRKX (Homo sapiens) (UniProt P51817).
T5 sequence (whole entry): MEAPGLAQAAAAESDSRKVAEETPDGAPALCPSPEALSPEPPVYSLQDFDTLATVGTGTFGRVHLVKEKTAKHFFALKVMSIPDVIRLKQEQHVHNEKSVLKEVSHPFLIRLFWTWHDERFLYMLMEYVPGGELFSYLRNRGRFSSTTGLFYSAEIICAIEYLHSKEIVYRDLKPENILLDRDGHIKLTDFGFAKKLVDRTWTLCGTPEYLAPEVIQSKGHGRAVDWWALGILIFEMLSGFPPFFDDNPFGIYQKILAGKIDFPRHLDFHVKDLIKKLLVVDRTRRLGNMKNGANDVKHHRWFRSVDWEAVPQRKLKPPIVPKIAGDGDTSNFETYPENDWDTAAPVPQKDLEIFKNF
The note with it: at 0.1 µM.

In assay [9] the target is T5, cAMP-dependent protein kinase catalytic subunit PRKX (Homo sapiens). The note with it: at 1 µM.
For assay [10], the target named is Rho-associated protein kinase 2 (Homo sapiens) (UniProt O75116). The note with it: at 0.1 µM.
The target is the same in assay [11]. The note with it: at 1 µM.
Assay [12] addresses Ribosomal protein S6 kinase alpha-1 (Homo sapiens) (UniProt Q15418). Particulars: at 0.1 µM.
Assay [13] has the same target. Particulars: at 1 µM.
The target in assay [14] is Ribosomal protein S6 kinase alpha-3 (Homo sapiens) (UniProt P51812). The note with it: at 0.1 µM.
Assay [15] has the same target. Particulars: at 1 µM.
In assay [16] the target is Ribosomal protein S6 kinase alpha-2 (Homo sapiens) (UniProt Q15349). The note with it: at 0.1 µM.
For assay [17] the target is unchanged. Particulars: at 1 µM.
For assay [18], the target named is Ribosomal protein S6 kinase alpha-6 (Homo sapiens) (UniProt Q9UK32). Particulars: at 0.1 µM.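 Further: reported value is the mean inhibition of RSK4, from the GSK PKIS kinase inhibitor screen.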
Assay [19] concerns the target Rho-associated protein kinase 1 (Homo sapiens) (UniProt Q13464). Particulars: at 0.1 µM.
Assay [20] shares this target. The note with it: at 1 µM.

The structures appear in SMILES notation.

Chain of Ribosomal protein S6 kinase alpha-1 (Homo sapiens) (Q15418 whole entry): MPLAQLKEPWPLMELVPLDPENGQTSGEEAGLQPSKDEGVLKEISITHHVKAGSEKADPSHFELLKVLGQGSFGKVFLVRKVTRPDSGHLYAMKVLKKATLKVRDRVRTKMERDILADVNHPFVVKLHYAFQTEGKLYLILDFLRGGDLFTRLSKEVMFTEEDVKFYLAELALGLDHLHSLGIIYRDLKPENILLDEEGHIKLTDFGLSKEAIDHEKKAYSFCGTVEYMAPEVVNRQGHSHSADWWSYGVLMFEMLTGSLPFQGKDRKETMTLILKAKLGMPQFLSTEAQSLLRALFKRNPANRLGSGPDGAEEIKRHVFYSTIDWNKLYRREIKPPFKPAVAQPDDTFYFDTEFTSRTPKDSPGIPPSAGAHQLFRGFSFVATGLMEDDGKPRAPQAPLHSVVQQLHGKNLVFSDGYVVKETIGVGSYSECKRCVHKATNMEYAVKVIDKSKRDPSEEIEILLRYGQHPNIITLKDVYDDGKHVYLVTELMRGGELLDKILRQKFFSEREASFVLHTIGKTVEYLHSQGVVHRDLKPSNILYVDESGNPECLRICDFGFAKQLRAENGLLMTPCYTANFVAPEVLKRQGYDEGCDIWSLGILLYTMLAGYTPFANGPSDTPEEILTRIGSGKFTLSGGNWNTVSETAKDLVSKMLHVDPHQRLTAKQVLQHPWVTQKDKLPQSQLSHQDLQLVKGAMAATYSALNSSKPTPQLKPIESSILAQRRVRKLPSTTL
Chain of Ribosomal protein S6 kinase alpha-2 (Homo sapiens) (Q15349 whole entry): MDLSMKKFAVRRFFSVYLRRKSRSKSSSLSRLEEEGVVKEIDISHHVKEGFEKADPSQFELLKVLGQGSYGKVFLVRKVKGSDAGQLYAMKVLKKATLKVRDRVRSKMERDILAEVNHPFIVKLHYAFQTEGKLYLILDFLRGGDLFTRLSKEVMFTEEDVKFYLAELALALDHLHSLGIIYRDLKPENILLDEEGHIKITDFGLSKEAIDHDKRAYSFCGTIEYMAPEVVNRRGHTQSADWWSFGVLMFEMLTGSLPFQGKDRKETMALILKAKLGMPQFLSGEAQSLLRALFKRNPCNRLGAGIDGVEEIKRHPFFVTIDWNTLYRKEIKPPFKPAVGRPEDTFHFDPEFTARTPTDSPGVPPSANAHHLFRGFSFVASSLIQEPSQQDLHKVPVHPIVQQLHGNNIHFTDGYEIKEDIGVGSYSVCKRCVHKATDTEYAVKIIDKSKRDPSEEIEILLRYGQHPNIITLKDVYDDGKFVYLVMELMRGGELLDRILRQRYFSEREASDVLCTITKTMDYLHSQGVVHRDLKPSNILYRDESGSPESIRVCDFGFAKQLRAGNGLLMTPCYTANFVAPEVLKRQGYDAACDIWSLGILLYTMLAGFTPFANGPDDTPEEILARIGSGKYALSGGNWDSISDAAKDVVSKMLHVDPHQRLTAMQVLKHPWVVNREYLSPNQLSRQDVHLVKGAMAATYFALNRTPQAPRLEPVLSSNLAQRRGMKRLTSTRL
Chain of Ribosomal protein S6 kinase alpha-6 (Homo sapiens) (Q9UK32 whole entry): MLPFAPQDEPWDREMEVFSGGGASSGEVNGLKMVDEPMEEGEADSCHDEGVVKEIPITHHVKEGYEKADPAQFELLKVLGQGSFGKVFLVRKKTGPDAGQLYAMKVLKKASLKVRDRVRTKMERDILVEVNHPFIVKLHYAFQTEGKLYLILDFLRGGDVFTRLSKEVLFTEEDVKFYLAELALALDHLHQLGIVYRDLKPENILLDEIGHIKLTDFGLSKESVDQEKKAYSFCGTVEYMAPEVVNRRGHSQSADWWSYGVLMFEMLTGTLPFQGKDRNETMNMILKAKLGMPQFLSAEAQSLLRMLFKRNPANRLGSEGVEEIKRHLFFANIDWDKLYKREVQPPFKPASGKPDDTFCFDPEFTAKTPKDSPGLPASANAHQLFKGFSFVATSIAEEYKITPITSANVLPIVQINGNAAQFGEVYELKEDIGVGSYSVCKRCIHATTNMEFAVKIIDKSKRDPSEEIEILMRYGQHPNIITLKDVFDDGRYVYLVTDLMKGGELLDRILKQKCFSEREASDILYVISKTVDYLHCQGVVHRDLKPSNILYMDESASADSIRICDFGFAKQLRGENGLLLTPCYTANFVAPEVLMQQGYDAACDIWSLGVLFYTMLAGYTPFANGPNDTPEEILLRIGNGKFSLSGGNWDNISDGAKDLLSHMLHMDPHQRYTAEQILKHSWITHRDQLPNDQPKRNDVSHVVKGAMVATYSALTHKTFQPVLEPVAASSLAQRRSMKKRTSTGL
Chain of Ribosomal protein S6 kinase alpha-3 (Homo sapiens) (P51812 whole entry): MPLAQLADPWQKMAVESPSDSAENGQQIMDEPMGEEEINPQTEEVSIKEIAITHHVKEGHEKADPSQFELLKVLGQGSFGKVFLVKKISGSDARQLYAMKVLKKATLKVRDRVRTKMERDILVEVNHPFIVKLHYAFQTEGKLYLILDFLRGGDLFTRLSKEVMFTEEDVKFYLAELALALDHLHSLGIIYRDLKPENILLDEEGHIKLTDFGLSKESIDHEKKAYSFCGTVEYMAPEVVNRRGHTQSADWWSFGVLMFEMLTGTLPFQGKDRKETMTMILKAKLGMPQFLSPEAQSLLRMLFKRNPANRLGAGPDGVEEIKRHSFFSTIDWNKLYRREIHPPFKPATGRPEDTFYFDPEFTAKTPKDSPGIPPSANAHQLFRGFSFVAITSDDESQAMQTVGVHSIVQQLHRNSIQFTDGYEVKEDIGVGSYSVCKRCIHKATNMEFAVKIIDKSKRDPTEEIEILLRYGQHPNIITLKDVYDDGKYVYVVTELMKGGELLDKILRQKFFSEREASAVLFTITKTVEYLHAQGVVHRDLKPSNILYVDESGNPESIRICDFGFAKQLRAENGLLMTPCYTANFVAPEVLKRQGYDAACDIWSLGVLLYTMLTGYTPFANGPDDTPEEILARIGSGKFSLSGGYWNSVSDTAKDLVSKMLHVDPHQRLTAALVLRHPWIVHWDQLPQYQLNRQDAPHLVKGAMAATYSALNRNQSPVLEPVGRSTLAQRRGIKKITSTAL
Chain of Rho-associated protein kinase 2 (Homo sapiens) (O75116 whole entry, looked up): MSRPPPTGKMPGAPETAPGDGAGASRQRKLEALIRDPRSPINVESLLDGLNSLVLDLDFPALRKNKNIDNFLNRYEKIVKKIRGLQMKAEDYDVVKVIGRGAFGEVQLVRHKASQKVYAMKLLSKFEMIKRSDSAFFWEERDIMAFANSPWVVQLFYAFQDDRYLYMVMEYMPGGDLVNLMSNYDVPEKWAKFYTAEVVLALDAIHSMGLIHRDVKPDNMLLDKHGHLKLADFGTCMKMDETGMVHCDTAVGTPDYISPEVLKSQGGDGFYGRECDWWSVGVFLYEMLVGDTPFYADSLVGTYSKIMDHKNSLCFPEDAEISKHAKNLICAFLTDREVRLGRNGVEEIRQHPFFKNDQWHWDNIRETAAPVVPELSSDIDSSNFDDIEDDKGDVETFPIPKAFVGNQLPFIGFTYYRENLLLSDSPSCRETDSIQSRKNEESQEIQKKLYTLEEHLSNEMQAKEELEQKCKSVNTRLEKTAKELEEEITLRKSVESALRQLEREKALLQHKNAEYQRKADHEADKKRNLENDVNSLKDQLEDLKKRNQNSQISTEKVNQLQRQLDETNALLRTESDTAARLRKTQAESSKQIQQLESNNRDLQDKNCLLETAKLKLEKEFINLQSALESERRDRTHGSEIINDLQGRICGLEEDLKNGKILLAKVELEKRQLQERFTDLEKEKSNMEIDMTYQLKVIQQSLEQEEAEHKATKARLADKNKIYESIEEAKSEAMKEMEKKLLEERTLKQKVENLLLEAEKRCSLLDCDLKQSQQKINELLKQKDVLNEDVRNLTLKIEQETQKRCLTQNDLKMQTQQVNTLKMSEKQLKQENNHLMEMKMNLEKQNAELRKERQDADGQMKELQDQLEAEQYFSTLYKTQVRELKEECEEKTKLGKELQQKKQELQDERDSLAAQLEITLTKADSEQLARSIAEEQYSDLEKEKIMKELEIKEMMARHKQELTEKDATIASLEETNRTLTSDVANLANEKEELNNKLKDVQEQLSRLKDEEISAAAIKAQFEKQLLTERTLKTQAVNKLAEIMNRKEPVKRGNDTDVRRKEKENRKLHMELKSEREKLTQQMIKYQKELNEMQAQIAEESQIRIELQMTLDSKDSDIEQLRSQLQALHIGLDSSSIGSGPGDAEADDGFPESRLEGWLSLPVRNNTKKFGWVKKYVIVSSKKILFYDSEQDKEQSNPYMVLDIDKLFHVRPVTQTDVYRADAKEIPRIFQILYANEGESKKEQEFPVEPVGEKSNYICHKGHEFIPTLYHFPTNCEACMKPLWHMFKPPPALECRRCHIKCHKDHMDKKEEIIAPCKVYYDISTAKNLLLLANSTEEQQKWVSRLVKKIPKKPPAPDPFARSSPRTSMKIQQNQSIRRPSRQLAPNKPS

As for `CC1=C(C(=O)Nc2ccc3[nH]ncc3c2)C(c2ccc(F)cc2)NC(=O)N1` (centres undefined), the inhibition (commonly the drop in the measured response relative to a control, in per cent) in assay [1] is 8.48%; in assay [2], 3.46%; in assay [3] it was 7.95%; in [4] it was 4.58%; in assay [5] it was 20.1%; in [6], 1.73%. Also, the inhibition amounted to 12.6% in assay [7]; 12.7% in [8]; 53.4% in [9]; 64.1% in assay [10]; 74.5% in [11]; 2.36% in assay [12]. Also, the inhibition in assay [13] stood at 15.7%; in assay [14] it was 2.28%; in [15] it was 11.2%; in assay [16], 2.36%; in assay [17], 7.93%; in assay [18], 2.07%.

For the molecule `CCn1c(-c2nonc2N)nc2cncc(C(=O)N3CC[C@H](N)C3)c21`, the inhibition in assay [1] is 8.24%; in assay [2], 3.97%; in [3], 7.57%; in [4], 57%; in assay [5], 82.5%; in assay [6], 72.7%. For the same molecule, the inhibition in [7] worked out at 83.7%; in [8], 31.8%; in [9], 73.4%; in assay [10] it was 74.9%; in [11], 83.5%; in [12], 44.6%. Besides, the inhibition came to 75.8% in assay [13]; 31.3% in [14]; 69.9% in assay [15]; 18.3% in [16]; 65.9% in assay [17]; 6.13% in assay [18].

For `CCn1c(-c2nonc2N)nc2cncc(C(=O)N3CCNCC3)c21`, the inhibition turned out to be 4.19% in assay [1]; 5.65% in assay [2]; 4.94% in assay [3]; 5.91% in [4]; 9.25% in assay [5]; 6.28% in [6]. For the same molecule, the inhibition in assay [7] was determined as 7.34%; in [8] it was 3.9%; in [9], 3.75%; in [10], 3.45%; in assay [11], 4.33%; in [12], 1.84%. In addition, the inhibition was 3.1% in [13]; 0.8% in assay [14]; -0.05% in assay [15]; 3.17% in [16]; 3.01% in [17]; 1.32% in assay [18].

As to `COc1ccc(COc2ccc(Cc3cnc(N)nc3N)cc2OC)cc1`, the inhibition in assay [1] was 4.2%; in assay [2], 0.01%; in assay [3] it was 2.56%; in assay [4], 4.15%; in assay [5], 3.2%; in assay [6], 2.89%. The inhibition in assay [7] was 3.2%; in assay [8] it was 2.09%; in assay [9], 1.07%; in assay [19], 2.35%; in assay [20] it was 2.94%; in assay [10], 1.54%. Further, the inhibition in [11] was -1.22%; in [12], 1.36%; in assay [13], -1.81%; in assay [14], 0.78%; in [15], -0.8%; in [16], 0.01%. Moreover, the inhibition was -1% in [17] and 0.69% in [18].
